Reference: PubChem BioAssay (NCATS)
Results filed as inconclusive are left out. Unmarked numbers belong to inactive results. Active and inactive are the calls of the source. Calls follow the shape of the dose curve; as a rule, active = well fitted cell-killing curve with a large enough effect; inconclusive = small, poorly fitted or top-dose-only effect, or effect the other way; inactive = no such curve, though single readings can be large or run the other way.

assay: Viability qHTS for spleen associated tyrosine kinase inhibitor (SYKi) drug resistant MV4-11 cells (AID 1963824); details: SYKi-resistant MV4-11 viability, CellTiter-Glo, 72 h; series mostly up to 45 µM; also: nearly all actives have a fitted effect of over 35% in size
Procedure, shortened: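 SYK inhibitor-resistant MV4-11 AML cells, 500 per well, added to predispensed compounds and incubated 72 hr at 37 C, 5% CO2. Viability measured by CellTiter-Glo luminescence after 10 min at room temperature.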
Potency is read from the fitted curve at half-maximal effect.

Structure (SMILES) | Potency | viability, % of control
C[C@H]1O[C@@H](O[C@H]2C[C@@H](O)[C@]3(CO)C4C(CC[C@]3(O)C2)[C@@]2(O)CC[C@H](C3=CC(=O)OC3)[C@@]2(C)C[C@H]4O)[C@@H](O)[C@@H](O)[C@H]1O (stereo not given in full) | 122 nM (active) | 
Cc1ccc(-n2nccn2)c(C(=O)N2CCN(c3nc4cc(Cl)ccc4o3)CCC2C)c1 (stereo not given) | 9200 nM (active) | 
C/C=C1/CN2CC[C@]34C(=Nc5ccccc53)[C@@H]2C[C@@H]1[C@H]4C(=O)OC | 2270 nM (active) | 
O=C1NC(=O)c2c1c1c3ccccc3[nH]c1c1[nH]c3ccccc3c21 | 51.7 nM (active) | 
CC(=O)O[C@H]1CC[C@@]2(CI)C(=CC[C@@H]3[C@@H]2CC[C@]2(C)C(=O)CC[C@@H]32)C1 | 20600 nM (active) | 
COc1ccc2c(c1)/C(=C/c1cnc[nH]1)C(=O)N2 | 1640 nM (active) | 
C[C@]12Cc3nonc3C[C@@H]1CC[C@@H]1[C@@H]2CC[C@@]2(C)[C@H]1CC[C@]2(C)O | 16800 nM (active) | 
C=CC(C)(C)c1[nH]c2c(CC=C(C)C)cc(CC=C(C)C)cc2c1C[C@@H]1NC(=O)[C@H](C)NC1=O | inactive | 
CN(C(=O)CN1C(=O)COc2cc(Cl)c(Cl)cc21)[C@@H](CN1CCCC1)c1ccc(-c2cccc(C(N)=O)c2)cc1 | 8200 nM (active) | 
C/C=C(\C)C(=O)O[C@H]1[C@H](OC(C)=O)[C@]2(CO)[C@H](O)[C@H](O)[C@]3(C)C(=CCC4[C@@]5(C)CC[C@H](O[C@@H]6O[C@H](C(=O)O)[C@@H](O)[C@H](O[C@@H]7OC[C@H](O)[C@H](O[C@@H]8OC[C@H](O)[C@H](O)[C@H]8O)[C@H]7O)[C@H]6O[C@@H]6O[C@H](CO)[C@@H](O)[C@H](O)[C@H]6O)C(C)(C)C5CC[C@]43C)[C@@H]2CC1(C)C (stereo not given in full) |  | 68.2% [at 9.25 µM]
Oc1ccc2c(c1)C13CCCC[C@H]1[C@@H](C2)N(CC1CCC1)CC3 | 10300 nM (active) | 
C[C@]12CC[C@H](OC3OC(CO)C(O)C(O)C3OC3OC(CO)C(O)C(O)C3O)C[C@@H]1CC[C@@H]1C2CC[C@]2(C)[C@@H](C3=CC(=O)OC3)CC[C@]12O (stereo not given in full) | 5440 nM (active) | 
C=C1[C@@H](O)[C@]2(O)OC[C@]34C2[C@]2(C)C(C[C@H]3OC(=O)[C@H](O)[C@@]14O)C(C)=CC(=O)[C@H]2O (stereo not given in full) | 3170 nM (active) | 
C/C=C1/CN2CC[C@]34C(=Nc5ccc(OC)cc53)C2C[C@@H]1C4(CO)C(=O)OC (stereo not given in full) | inactive | 
C/C=C(\C)C(=O)OC1CC2C(CC=C3CC(OC4CC(OC)C(OC5CC(OC)C(OC6OC(C)C(OC7OC(CO)C(O)C(O)C7O)C(OC)C6O)C(C)O5)C(C)O4)CCC32C)C2(O)CCC(C(C)=O)C12C (stereo not given) |  | 85.3% [at 9.25 µM]
Oc1ccc2[nH]cc(CCCCN3CC=C(c4ccccc4)CC3)c2c1 | 10600 nM (active) | 
COC1CC(O[C@H]2CC[C@@]3(C)C(=CCC4C3C(O)[C@@H](O)[C@]3(C)[C@@H](C(C)=O)CC[C@]43O)C2)OC(C)C1OC1CC(OC)C(OC2OC(C)C(O)C(O)C2O)C(C)O1 (stereo not given in full) |  | 103% [at 9.25 µM]
CC1=C[C@H]2O[C@@H]3C[C@H]4OC(=O)/C=C/C=C/C(=O)OCC/C(C)=C/C(=O)OC[C@@]2(CC1)[C@]4(C)[C@]31CO1 | 5.6 nM (active) | 
CN(C(=O)C(c1ccccc1)c1ccccc1)[C@H](CN1CC[C@H](O)C1)c1ccccc1 | 20600 nM (active) | 
C[C@@H]1CCC/C=C/[C@H]2C[C@@H](O)C[C@@H]2[C@@H](O)/C=C/C(=O)O1 | 146 nM (active) | 
CCCCCCC1C(=O)O[C@H](C)[C@H](NC(=O)c2cccc(NC=O)c2O)C(=O)O[C@@H](C)[C@@H]1OC(=O)CC(C)C (stereo not given in full) | 291 nM (active) | 
C[C@@H]1C[C@@H](O)[C@]2(O)O[C@@H]3C[C@@]4(C=O)C(CC[C@@H]5C4CC[C@]4(C)[C@@H](C6=CC(=O)OC6)CC[C@]54O)C[C@H]3O[C@@H]2O1 (stereo not given in full) | 31.7 nM (active) | 
C=CCN1CCC2(C)c3cc(O)ccc3C[C@H]1[C@H]2C | inactive | 
CO[C@H]1[C@H](O)[C@H](O[C@H]2CC[C@]3(C=O)C4CC[C@]5(C)[C@H](C6=CC(=O)OC6)CC[C@]5(O)C4CC[C@@H]3C2)O[C@@H](C)[C@@H]1O (stereo not given in full) | 20 nM (active) | 
CC(CCc1ccc(O)cc1)O[C@@H]1O[C@H](CO[C@H]2OC[C@](O)(CO)[C@H]2O)[C@@H](O)[C@H](O)[C@H]1O (stereo not given in full) | inactive | 
